Measurements taken from PubChem BioAssay (Tox21).
“And” between values parts separate entries of the source, which are not always exact repeats. Equal values may be shown once. Results filed as inconclusive are left out. Where a call stands in place of a potency, no number is given. Some structures have more than one record in an assay (separate samples or runs), and their calls can disagree. The source made the active and inactive calls. Unless noted, calls come from the whole dose curve; as a rule, active = well fitted curve in the direction sought with a large enough effect in the repeat runs; inconclusive = weak or mixed curves; inactive = no such curve, though single readings can be large; an effect the other way counts as inactive or inconclusive.

Columns and labels:
[1] = qHTS assay to identify small molecule agonists of the estrogen receptor alpha (ER-alpha) signaling pathway in the presence of an antagonist - cell viability counter screen (AID 1259386);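 note: cells exposed to compounds for 22 h at 37 °C before the viability read; nearly all actives have a fitted effect of over 30% in size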; note: potency is the fitted concentration of half-maximal effect
How it was run: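 Cytotoxicity was measured in parallel with the ERE-luciferase agonist screen, in the same wells. The cells were VM7Luc4E2, which endogenously express ER-alpha, and treatment was with compounds plus 10.0nM ICI-182,780 for 22hr.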

[2] = target: Progesterone receptor (Homo sapiens) (UniProt P06401); assay: qHTS assay to identify small molecule agonists of the progesterone receptor (PR) signaling pathway (AID 1346784; calls by dose curve; note: nearly all actives have a fitted effect of over 30% in size; note: potency is the fitted concentration of half-maximal effect)
Progesterone receptor (Homo sapiens), sequence (P06401 whole entry, looked up): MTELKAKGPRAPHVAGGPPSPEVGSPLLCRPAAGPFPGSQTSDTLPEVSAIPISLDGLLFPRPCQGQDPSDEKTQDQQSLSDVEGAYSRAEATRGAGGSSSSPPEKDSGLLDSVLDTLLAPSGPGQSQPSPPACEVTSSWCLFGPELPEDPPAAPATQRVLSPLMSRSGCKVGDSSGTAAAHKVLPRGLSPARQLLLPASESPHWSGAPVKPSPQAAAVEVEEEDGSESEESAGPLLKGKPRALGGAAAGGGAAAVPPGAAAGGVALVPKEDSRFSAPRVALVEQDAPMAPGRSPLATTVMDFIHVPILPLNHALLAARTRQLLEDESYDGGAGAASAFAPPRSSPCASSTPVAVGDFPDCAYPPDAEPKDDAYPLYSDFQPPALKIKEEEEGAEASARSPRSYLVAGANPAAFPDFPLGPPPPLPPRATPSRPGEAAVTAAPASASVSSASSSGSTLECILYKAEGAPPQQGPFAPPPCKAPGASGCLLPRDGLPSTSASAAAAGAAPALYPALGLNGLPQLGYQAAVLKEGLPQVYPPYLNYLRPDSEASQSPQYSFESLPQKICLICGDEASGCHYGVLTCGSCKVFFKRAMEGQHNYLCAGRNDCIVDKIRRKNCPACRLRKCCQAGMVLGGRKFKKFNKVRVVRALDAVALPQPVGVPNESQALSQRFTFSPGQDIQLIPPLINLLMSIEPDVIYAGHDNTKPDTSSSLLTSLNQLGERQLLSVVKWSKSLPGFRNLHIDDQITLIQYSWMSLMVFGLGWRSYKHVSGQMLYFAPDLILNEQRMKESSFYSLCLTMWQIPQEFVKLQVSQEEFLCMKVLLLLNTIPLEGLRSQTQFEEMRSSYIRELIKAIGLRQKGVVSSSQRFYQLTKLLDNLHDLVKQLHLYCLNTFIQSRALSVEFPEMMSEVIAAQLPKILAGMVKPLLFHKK
How it was run: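 Agonist mode, quantitative HTS format in a HEK 293T line expressing a UAS-controlled beta-lactamase reporter; 16 hr compound exposure at 37C in 2% charcoal-stripped FBS, then LiveBLAzer B/G FRET fluorescence.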

[3] = qHTS assay to identify small molecule agonists of the TGF-beta/Smad signaling pathway - cell viability counter screen (AID 1346829); note: nearly all actives have a fitted effect of over 45% in size; note: potency is the fitted concentration of half-maximal effect
How it was run: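 Luminescence from CellTiter-Glo, read after a 30 min room-temperature incubation, gives cell viability of SBE-bla HEK 293T cells treated 5 hr with compounds at 37 C.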

[4] = qHTS assay to identify small molecule agonists of the TGF-beta/Smad signaling pathway (AID 1346859; active = well fitted activation curve with a large enough effect in the signal ratio in the repeat runs, not every such curve was filed as active; the % refers to the signal ratio; note: series mostly up to about 77 µM)
How it was run: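 Smad-responsive beta-lactamase reporter cells (HEK 293T) received compounds from DMSO stocks after overnight attachment, were incubated 5 hr, then treated 2 hr with FRET substrate before dual-emission fluorescence measurement (405 nm excitation).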

[5] = target: Thyrotropin-releasing hormone receptor (Homo sapiens) (UniProt P34981); assay: qHTS assay to identify small molecule antagonists of the thyrotropin-releasing hormone receptor (TRHR) signaling pathway (AID 1346877; active = well fitted inhibition curve with a large enough effect in the repeat runs, not every such curve was filed as active; note: series mostly up to about 51 µM)
Thyrotropin-releasing hormone receptor (Homo sapiens), sequence (P34981 whole entry, looked up): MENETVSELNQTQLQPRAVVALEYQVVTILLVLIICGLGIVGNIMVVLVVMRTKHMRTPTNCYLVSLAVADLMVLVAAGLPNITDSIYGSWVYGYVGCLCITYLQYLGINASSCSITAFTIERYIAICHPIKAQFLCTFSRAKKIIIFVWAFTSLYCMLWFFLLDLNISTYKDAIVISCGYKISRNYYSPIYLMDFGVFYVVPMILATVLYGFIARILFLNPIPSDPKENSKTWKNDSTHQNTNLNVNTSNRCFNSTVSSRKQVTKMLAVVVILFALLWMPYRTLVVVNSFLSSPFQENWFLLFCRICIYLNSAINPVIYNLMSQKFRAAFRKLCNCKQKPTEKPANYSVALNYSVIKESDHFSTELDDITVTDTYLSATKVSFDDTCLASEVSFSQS
How it was run: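 Antagonism is measured as suppression of the calcium response to 1 nM TRH in TRHR-HEK293 cells that have been dye-loaded for 2 h at 37 °C after overnight plating. Each compound is tested at 15 concentrations in triplicate.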

[6] = target: Thyrotropin-releasing hormone receptor (Homo sapiens) (UniProt P34981); assay: qHTS assay to identify small molecule agonists of the thyrotropin-releasing hormone receptor (TRHR) signaling pathway (AID 1346891; calls by dose curve; note: potency is the fitted concentration of half-maximal effect;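 for activation: HEK293 cells expressing TRHR with calcium dye readout; series mostly up to about 58 µM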)
How it was run: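 Agonist-mode calcium mobilisation screen: TRHR-transfected HEK293 cells cultured overnight (18 h), dye-loaded for 2 h at 37 °C, exposed to compounds, and monitored by fluorescence for 3 min.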

[7] = target: Progesterone receptor (Homo sapiens) (UniProt P06401); assay: qHTS assay to identify small molecule antagonists of the progesterone receptor (PR) signaling pathway (AID 1346795; active = well fitted inhibition curve with a large enough effect in the signal ratio in the repeat runs, not every such curve was filed as active; the % refers to the signal ratio; note: potency is the fitted concentration of half-maximal effect)
How it was run: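 HEK293T PR-UAS-bla reporter cells in charcoal-stripped serum (2%) received compound after a 6 hr settling period, followed by R5020 agonist at 1 nM final; 16 hr incubation preceded the FRET substrate step and fluorescence measurement.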

[8] = qHTS assay to identify small molecule antagonists of the progesterone receptor (PR) signaling pathway - cell viability counter screen (AID 1346798); note: nearly all actives have a fitted effect of over 50% in size; note: potency is the fitted concentration of half-maximal effect
How it was run: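 Same-well multiplex: after 16 hr at 37C with compound and R5020 stimulation, HEK293T cells carrying a UAS-bla reporter received LiveBLAzer substrate (2 hr RT), then CellTiter-Glo (30 min RT) for luminescent viability.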

[9] = qHTS assay to identify small molecule antagonists of the TGF-beta/Smad signaling pathway - cell viability counter screen (AID 1346824); note: nearly all actives have a fitted effect of over 50% in size; note: potency is the fitted concentration of half-maximal effect
How it was run: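 Cytotoxicity counter-screen run in the same wells as the beta-lactamase Smad reporter read: CellTiter-Glo luminescence after 30 min at room temperature. HEK 293T SBE-bla cells had 5 hr compound exposure at 37 C with TGF-beta1 (0.25 ng/mL stock).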

[10] = qHTS assay to identify small molecule agonists of the progesterone receptor (PR) signaling pathway - cell viability counter screen (AID 1346799; calls by dose curve; note: nearly all actives have a fitted effect of over 45% in size; note: potency is the fitted concentration of half-maximal effect)
How it was run: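 Counter screen for cytotoxicity: compound-treated PR-UAS-bla HEK293T cells (16 hr, 37C, 5% CO2) were assayed with CellTiter-Glo, luminescence measured after 30 min at room temperature.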

SMILES | Potency [1] | Potency [2] | Potency [3] | outcome [4] | Potency [5] | Potency [6] | Potency [7] | Potency [8] | Potency [9] | Potency [10]
CO/N=C(/C1=NOCCO1)c1ccccc1Oc1ncnc(Oc2ccccc2Cl)c1F | 27.3 µM (active) | inactive | inactive | inactive | inactive | inactive |  |  |  | 
C[C@]12Cc3cn[nH]c3C[C@@H]1CC[C@@H]1[C@@H]2CC[C@@]2(C)[C@H]1CC[C@]2(C)O | inactive |  | inactive | inactive | inactive | inactive | 0.119 µM (active) | 18.8 µM (active) | inactive | 
O=[N+]([O-])c1ccc(CCl)cc1 | inactive |  | inactive | inactive |  |  | inactive | inactive | inactive | inactive
CCC(C)Nc1c([N+](=O)[O-])cc(C(C)(C)C)cc1[N+](=O)[O-] (stereo not drawn) | inactive |  | inactive | inactive | inactive | inactive |  | inactive | inactive | inactive
O=S1OCC2C(CO1)C1(Cl)C(Cl)=C(Cl)C2(Cl)C1(Cl)Cl (stereo not drawn) | inactive |  | inactive | inactive |  |  |  | 61.1 µM (active) | inactive | 68.7 µM (active)
CC(=O)O.CC(=O)O.CC(=O)O.CC(=O)O.CC(=O)O.CC(=O)O.CC(=O)O.O.O.[Cr].[Cr].[Cr] | inactive |  | inactive | inactive |  |  | inactive |  |  | inactive
CN(C)C(=S)SSC(=S)N(C)C | 30.2 µM (active) and 30.6 µM (active) |  | 34.2 µM (active) and inactive | inactive |  |  | 0.135 µM (active) | 170 nM (active) and 386 nM (active) and 266 nM (active) | 19.2 µM (active) and 43.6 µM (active) and 26.8 µM (active) | 344 nM (active) and 298 nM (active)
C=CCBr | inactive |  | inactive | inactive | inactive | inactive | inactive | inactive | inactive | inactive
O=C(N[C@@H]1N=C(c2ccccc2F)c2cccc3c2N(CC3)C1=O)c1cc2ccccc2[nH]1 | inactive |  | inactive | inactive |  | 12 µM (active) |  | inactive | inactive | inactive
COC(=O)c1ccccc1S(=O)(=O)NC(=O)Nc1nc(C)nc(OC)n1 | inactive |  |  | inactive | inactive | inactive | inactive | inactive | inactive | 
C#CCO | inactive |  | inactive | inactive | inactive | inactive | inactive |  | inactive | inactive
CCN(CC)C(=S)S | inactive |  |  | inactive |  |  | 49 µM (active) and 6.82 µM (active) and 13.7 µM (active) | 61.6 µM (active) and 7.65 µM (active) and 17.2 µM (active) | inactive | 
O=C(O)[C@H](O)[C@@H](O)C(=O)O | inactive |  | inactive | inactive | inactive | inactive | inactive | inactive | inactive | inactive
[C-]1=CC=CC1.[Cl][Zr+2][Cl].c1cc[cH-]c1 | inactive |  | inactive | inactive |  |  | inactive |  | inactive | inactive
N#CC(C#N)=NNc1cccc(Cl)c1 | 21.7 µM (active) |  | inactive |  | inactive | inactive | 13.7 µM (active) |  |  | 
Cc1ccc2cc3c(ccc4ccccc43)c3c2c1CC3 | inactive | inactive | inactive |  | inactive | inactive |  |  | inactive | 
O=c1[nH]c2cc(Cl)ccc2n1C1CCNCC1 | inactive |  | inactive | inactive | inactive | inactive | inactive | inactive | inactive | 
CCCCC(CC)COC(=O)c1ccccc1C(=O)OCC(CC)CCCC (stereo not drawn) | inactive | 43.3 µM (active) |  |  | inactive | inactive |  |  | inactive | 
CC[C@H](C)[C@H]1O[C@]2(C=C[C@@H]1C)C[C@@H]1C[C@@H](C/C=C(\C)[C@@H](O[C@H]3C[C@H](OC)[C@@H](O[C@H]4C[C@H](OC)[C@@H](NC)[C@H](C)O4)[C@H](C)O3)[C@@H](C)/C=C/C=C3\CO[C@@H]4[C@H](O)C(C)=C[C@@H](C(=O)O1)[C@]34O)O2 | 27.3 µM (active) |  |  |  |  |  |  | 24.3 µM (active) | 17.4 µM (active) | 13.7 µM (active)
CC(C)c1c(CN(C)C(C)Cc2ccccc2)n(C)n(-c2ccccc2)c1=O (stereo not drawn) | inactive | inactive |  |  | inactive | inactive |  |  | inactive | 
C1=CCC=C1 | inactive |  | inactive | inactive |  |  | inactive | inactive | inactive | inactive
COc1ccc(Cc2nccc3cc(OC)c(OC)cc23)cc1OC | 13.3 µM (active) |  | inactive | inactive | inactive | inactive | inactive |  | inactive | 
CCOP(=O)(OCC)Oc1nc(Cl)c(Cl)cc1Cl | inactive |  | inactive | inactive | inactive | inactive | 5.42 µM (active) |  | inactive | 
Cc1cnc2c(C(=O)O)c(Cl)ccc2c1 | inactive |  | inactive | inactive | inactive | inactive | inactive | inactive | inactive | inactive
N#CCCl | inactive |  | inactive | inactive |  |  | inactive |  | inactive | 
CO/N=C(\C(=O)OC)c1ccccc1CO/N=C(\C)c1cccc(C(F)(F)F)c1 | 30.6 µM (active) |  | inactive | inactive | inactive | inactive | 6.86 µM (active) | inactive |  | 
